In PubChem BioAssay AID1508625 (Wald Lab, School of Medicine, Case Western Reserve …, 2021):

Experiment: small molecules boosting NK-mediated OVCAR3 lysis – imaging, primary NK cells, calcein-AM imaging, primary screen (AID 1508625);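 further: compound given to NK cells 16 h before adding targets at 1.5 to 1 ratio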;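 on z-score: more negative robust z means stronger NK killing of tumor cells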
Conditions: OVCAR3 lysis by primary NK cells, at 5 µM; z-score: measured here: robust Z-score, single-point normalisation

Work on `CCC(C)NC(=O)c1ccc2c(=O)n(Cc3ccccc3OC)c(=S)[nH]c2c1` (stereo not drawn) yielded a corrected activity, negative = more killing of -7.22% and a z-score of -1.91.

For `COC(=O)c1ccc(C=NNc2nc(-c3ccc(Cl)cc3)cs2)cc1`, the corrected activity, negative = more killing was -2.03% and the z-score was -0.861.

Compound `CCOc1ccc(-c2n[nH]c(C(=O)NN=Cc3cccnc3)c2C)cc1` has a corrected activity, negative = more killing of -3.11% and a z-score of -1.36.

Work on `Cc1ccc(Nc2nc(C)cc(C)c2C(N)=O)cc1` yielded a corrected activity, negative = more killing of -3.73% and a z-score of -1.66.

With `COC(=O)c1ccc(COC(=O)c2cc3ccccc3oc2=O)cc1` the corrected activity, negative = more killing was -2.06% and the z-score was -1.15.

`COc1cccc(Nc2ncnc3sc(C)c(S(=O)(=O)N4CCC(C)CC4)c23)c1` showed a corrected activity, negative = more killing of -2.61% and a z-score of -0.65.

`COc1cc(C(=S)N2CCCCC2)cc(OC)c1OC(=O)c1cccc2ccccc12` showed a corrected activity, negative = more killing of -9.1% and a z-score of -3.43.

For `COc1ccc(C=NNC(=O)c2cc(C34CC5CC(CC(C5)C3)C4)[nH]n2)cc1O`, the corrected activity, negative = more killing was 0.0734% and the z-score was 0.0321.

In the case of `CCOc1ccc(-n2c(SCC(=O)c3ccccc3)nc3c([nH]c4ccccc43)c2=O)cc1`, the corrected activity, negative = more killing is reported as -9% and the z-score is reported as -2.24.

Work on `COCCOC(=O)C1=C(C)N(C)C(=O)NC1c1ccccc1Cl` (stereo not drawn) yielded a corrected activity, negative = more killing of -3.72% and a z-score of -1.32.

For `COCCNCCCOc1cccc(Br)c1`, the corrected activity, negative = more killing was -1.7% and the z-score was -0.634.

With `O=c1c(=Nc2ccccc2O)c(=O)c2ccccc12` the corrected activity, negative = more killing was -2.51% and the z-score was -0.945.

`COc1ccc(-c2ccc3c(N)c(C(=O)NCCc4ccc(Cl)cc4)sc3n2)cc1` showed a corrected activity, negative = more killing of -1.65% and a z-score of -0.492.

With `CCOc1ccc(NC(=O)Cn2c(=O)n(CCc3ccccc3)c(=O)c3c4c(sc32)CCCC4)cc1` the corrected activity, negative = more killing was -8.33% and the z-score was -2.36.

For `O=[N+]([O-])c1ccc(OCCCN2CCNCC2)cc1`, the corrected activity, negative = more killing was -3.62% and the z-score was -2.02.

`O=C(CSc1nc2cc3c(cc2c(=O)n1Cc1ccco1)OCO3)NCc1ccccc1` gave a corrected activity, negative = more killing of -4.67% and a z-score of -1.24.

With `CC1=NNC(=O)C1CCC(=O)NN=Cc1ccncc1` (stereo not drawn) the corrected activity, negative = more killing was -4.86% and the z-score was -2.12.

`COc1ccc(Nc2ccncc2[N+](=O)[O-])cc1` showed a corrected activity, negative = more killing of -5.75% and a z-score of -3.2.

In the case of `O=C(O)CN1C(=O)c2ccc(C(=O)O)cc2C1=O`, the corrected activity, negative = more killing is reported as -5.22% and the z-score is reported as -1.62.

Compound `Cc1ccc(C(=O)NC(=Cc2cccnc2)C(=O)Nc2ccc(I)cc2)cc1` has a corrected activity, negative = more killing of -0.444% and a z-score of -0.23.

Compound `OCCNCCCOc1ccccc1F` has a corrected activity, negative = more killing of -1.78% and a z-score of -0.566.

Compound `CCOc1ccc2nc(SCCC(=O)Nc3ccc(OC)cc3)sc2c1` has a corrected activity, negative = more killing of -5.58% and a z-score of -2.99.

Work on `COc1ccccc1CNC(=O)C1CCN(S(=O)(=O)c2cccc3nonc23)CC1` yielded a corrected activity, negative = more killing of -5.24% and a z-score of -1.49.

In the case of `O=C(Nc1ccccc1[N+](=O)[O-])C12CC3CC(CC(C3)C1)C2`, the corrected activity, negative = more killing is reported as -1.55% and the z-score is reported as -0.55.

In the case of `Cc1cc(Cl)ccc1OC(C)C(=O)n1cnc2ccccc21` (stereo not drawn), the corrected activity, negative = more killing is reported as -1.02% and the z-score is reported as -0.42.

For `N#Cc1c2c(c(-n3ccnc3)n3c1nc1ccccc13)CCC2`, the corrected activity, negative = more killing was -2.49% and the z-score was -0.772.

With `CC1CCC(NC2CCCc3c2[nH]c2ccc([N+](=O)[O-])cc32)C1` (stereo not drawn) the corrected activity, negative = more killing was 3.64% and the z-score was 1.59.

With `OCCNCCCOc1cccc(Cl)c1Cl` the corrected activity, negative = more killing was 2.34% and the z-score was 0.743.

Compound `N#Cc1cc2c(N)c(C(=O)Nc3ccccc3Oc3ccccc3)sc2nc1N` has a corrected activity, negative = more killing of 0.0831% and a z-score of 0.0248.

In the case of `Cc1ccc(-c2sc3nc(-c4ccccc4)ccc3c2N)c(C)c1`, the corrected activity, negative = more killing is reported as -3.23% and the z-score is reported as -1.23.

`CN1C(=O)c2ccccc2C(C(=O)Nc2ccc3c(c2)OCCO3)C1c1cccs1` (stereo not drawn) showed a corrected activity, negative = more killing of -7.21% and a z-score of -1.79.

Compound `CC(C)c1ccc(OCC(=O)Nc2ccc3c(c2)OCCO3)cc1` has a corrected activity, negative = more killing of -2.45% and a z-score of -0.869.

For `COc1cccc(C(=O)N2CCN(C(=O)c3ccccc3OC)CC2)c1`, the corrected activity, negative = more killing was -2.57% and the z-score was -1.15.

`COc1ccc(C=Nc2ccc(C(N)=O)cc2)cc1` showed a corrected activity, negative = more killing of -2.24% and a z-score of -0.885.

In the case of `O=C1C(=O)N(CCCN2CCOCC2)C(c2ccco2)C1=C(O)c1ccc(F)cc1` (stereo not drawn), the corrected activity, negative = more killing is reported as -4.3% and the z-score is reported as -1.86.

In the case of `Cc1ccc2nc(NC(=O)COC(=O)CSc3nc(C)cc(C)n3)sc2c1`, the corrected activity, negative = more killing is reported as -4.93% and the z-score is reported as -1.86.

Work on `O=C1C2C3C=CC(C3)C2C(=O)N1CCCO` (stereo not drawn) yielded a corrected activity, negative = more killing of -1% and a z-score of -0.311.

`C=CCSc1nc(C)c2cc(C)ccc2n1` showed a corrected activity, negative = more killing of -2.18% and a z-score of -0.675.

Work on `CCOC(=O)Cc1ccc(N(Cc2cccs2)S(=O)(=O)c2ccc([N+](=O)[O-])cc2)cc1` yielded a corrected activity, negative = more killing of -7.32% and a z-score of -1.98.

`Cc1ccc2nc(-c3ccc(Cl)c(NC(=O)Cc4ccccc4)c3)oc2c1` gave a corrected activity, negative = more killing of -3.3% and a z-score of -1.77.

With `CC(=O)NCCNC(=O)c1ccc(Cn2c(=S)[nH]c3cc4c(cc3c2=O)OCO4)cc1` the corrected activity, negative = more killing was -3.96% and the z-score was -1.05.

In the case of `Cc1c(C(=O)Nc2ccccc2O)cccc1[N+](=O)[O-]`, the corrected activity, negative = more killing is reported as -4.28% and the z-score is reported as -1.61.

For `O=C(c1ccccc1F)N1CCN(c2cc(N3CCCCC3)c(F)cc2[N+](=O)[O-])CC1`, the corrected activity, negative = more killing was -2.72% and the z-score was -0.843.

`COc1ccc(C=c2sc3nc4cc(C)c(C)cc4n3c2=O)cc1Br` showed a corrected activity, negative = more killing of -0.475% and a z-score of -0.246.
